Values joined by “and” are separate entries in the source; they are usually repeats but may differ in a detail not shown here. Identical values can stand only once. This is part of a sample that, as a whole, favours compounds with a hit. Of some 83,000 tested, about 20% had one in any assay.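 The endpoint reported here, percent growth, reads 100 for growth as untreated, 0 for no net growth and -100 for all cells dead.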 Active and inactive are the calls of the source.

The first experiment concerns SK-MEL-28 melanoma. Description: NCI-60 one-dose screen, 48 h (100 = growth as untreated, 0 = no growth, -100 = all killed). Particulars: 10 µM. As to the method:
Growth inhibition of the SK-MEL-28 human tumor cell line is measured as a screen for anti-cancer activity. Cells are grown in 96 well plates and exposed to the test compound for 48 hours. Compounds are tested at a single concentration, which is 10^-5 M for most compounds. The reported endpoint is percent growth (GI% or GIPRCNT), where numbers from 0 - 100% represent growth inhibition, and numbers from -100% - 0 represent cell death. For example, a value of 40 represents 60% growth inhibition. A value of 0 means no net growth occurred over the course of the experiment. A value of -40 indicates 40% of cells at the beginning of the experiment died by the end of the experiment. A value of -100 means all cells are dead at the end of the experiment.
NCI-60 Human Tumor Cell Lines Screen was performed using the standard one-dose NCI protocol, which is described in more detail at https://dtp.cancer.gov/discovery_development/nci-60/default.htm.
Compounds with GIPRCNT values below 10 were considered active. Activity score was based on GIPRCNT using the following formula: […]
Score is 0 for GIPRCNT values of 100 or above, 50 for GIPRCNT values of 0, and 100 for GIPRCNT values of -100.
Consider `S=c1nc[nH]c2nc[nH]c12`, for which the growth was 114% (inactive). Still for that read-out and setting: then `O=c1ccn2c(n1)OC1CC2OC1COC(c1ccccc1)(c1ccccc1)c1ccccc1` (stereo not given), with 118% (inactive).

Staying with this experiment, now noted: 10 µM unless noted.
Take `O=C1c2ccccc2C(c2ccccc2)C1c1ccccc1` (stereo not given): the growth is 111% (inactive). Still for that read-out and setting: then `Nc1ccc(Cl)c(S(=O)(=O)O)c1`, with 106% (inactive). On the same count and under the same terms, as for `CC1(CO)CCCC1NCCNC1CCCC1(C)CO` (stereo not given), the figure is 104% (inactive) and 108% (inactive); as for `C(=N\OCCc1ccccc1)/c1ccccn1`, 114% (inactive) and 112% (inactive). Take `CC(=O)C[n+]1ccccc1Sc1ccc(Cl)cc1`: the growth is 100% (inactive). Same read-out and setting: then `C/C=C/C(=O)OCCCCCCCCCCCC`, with 114% (inactive). On the same count and under the same terms, as for `OCc1ccccc1F`, the figure is 103% (inactive); as for `CCN(C)c1ccccc1`, 105% (inactive); as for `O=C(/C=C/C=C/c1ccc2c(c1)OCO2)N1CCCCC1`, 129% (inactive) and 94.1% (inactive). The same measure, in the same setting: as for `CC(=O)Nc1ccc2oc(=O)ccc2c1`, the figure is 115% (inactive); as for `CCN(CC)C(CC(=O)c1ccccc1)C(=O)c1ccccc1` (stereo not given), 118% (inactive); as for `C/C=C(/C(=O)NC(N)=O)C(C)C`, 117% (inactive). For the compound `C=CCN1C(=O)c2ccccc2C1=O`, the growth was 108% (inactive).

As to `Clc1ccc(/C=C/c2ccc3ccccc3n2)cc1`, the growth is 57.5% (inactive) and 166% (inactive) and 101% (inactive). `Nc1nc(-c2ccccn2)cc(-c2cc(-c3ccccn3)nc(N)n2)n1`: the growth is 113% (inactive). The same measure, in the same setting: as for `O=C(O)C(Cc1ccc(OS(=O)(=O)Cc2ccccc2)cc1)NS(=O)(=O)Cc1ccccc1` (stereo not given), the figure is 108% (inactive) and 116% (inactive); as for `OC(CC(c1ccccc1)c1cccc2ccccc12)(c1ccccc1)c1ccccc1` (stereo not given), 95.8% (inactive) and 100% (inactive). Regarding `O=C(O)C1CSCN1` (stereo not given), the growth is 117% (inactive) and 114% (inactive). Same read-out and setting: as for `COC(=O)C(Cc1cn(C(C)=O)c2ccccc12)P(=O)(OC)OC` (stereo not given), the figure is 114% (inactive); as for `CCCCCCC(C)CC1=C(O)c2ccccc2C(=O)C1=O` (stereo not given), 64.4% (inactive). On the same count and under the same terms, as for `CC1NC(C)c2ccc3ccccc3c2O1` (stereo not given), the figure is 111% (inactive); as for `COc1ccc(COC=O)cc1`, 111% (inactive); as for `CCC(C)(O)CCC(C)(O)CC` (stereo not given), 124% (inactive).

Take `Nc1nc(N)c2cc(S(=O)(=O)c3ccccc3)ccc2n1`: the growth is 71% (inactive) and 68.9% (inactive).

For the compound `ON=C(C1CCCCC1)C1CCCCC1`, the growth was 102% (inactive). `CCOC(=O)CN1CCC(C(=O)OCC)CC1`: the growth was 108% (inactive). Same read-out and setting: then `CCN(CC)CCNC(=O)c1ccc(NCN2C(=O)NC(c3ccccc3)(c3ccccc3)C2=O)cc1`, with 117% (inactive); and `CC(=O)c1cc2ccccc2o1`, with 96.6% (inactive).

`NCCSSC/C=C\CSSCCN`: the growth was 115% (inactive). Consider `CCOP(C)(=O)/C(Cc1ccc(OC)c(OC)c1)=N\O` (stereo not given), for which the growth is 111% (inactive). Still for that read-out and setting: then `N#CC1c2ccccc2C=CN1C(=O)c1ccccc1` (stereo not given), with 103% (inactive) and 122% (inactive); and `O=C(N=C1C(=O)C2(CCCCC2)C2(N=C(c3ccccc3)OC2=O)C12CCCCC2)c1ccccc1` (stereo not given), with 84.5% (inactive); and `Nc1ccc2ccc(NS(=O)(=O)N3CCCCC3)cc2c1`, with 55.8% (inactive).

For `Nc1ccc(O)c(C(=O)O)c1`, the growth was 94.7% (inactive) and 116% (inactive) and 115% (inactive). On the same count and under the same terms, then `NC(=O)Cc1nc(O)cc(=O)[nH]1`, with 113% (inactive); and `Cc1cc(=NO)cc(C)n1O`, with 112% (inactive).

The experiment is the same for the next values; noted with them: 50 µM.
As to `S=c1nc[nH]c2nc[nH]c12`, the growth is 75.6% (inactive).

The experiment is the same for the next values; noted with them: 100 µM.
Regarding `O=c1ccn2c(n1)OC1CC2OC1COC(c1ccccc1)(c1ccccc1)c1ccccc1` (stereo not given), the growth was 74.3% (inactive).

The values above are taken from PubChem BioAssay (NCI).
